Assay outcomes as filed in PubChem BioAssay.
In the library only some 22% were active in any assay of this set; here they are far more common.
CYP2C9 inh: human CYP2C9 inhibition; CYP2C9 Supersomes, luciferin-H conversion, luminescence; AID 777; inhibition, % at 5 µM; 20% of 96,000 active;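 active means blocking of liver enzyme CYP2C9 beyond about 50% at 5 µM, limit read from the data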
Measles CPE: protection of cells from measles virus | Measles virus-infected cells, CPE protection, absorbance | protection (pct of control), % at 4 µM | 1.5% of 140,000 active | AID 841; in the data active means protection mostly above about 24%, no sharp cut-off; inactive means mostly below about 26%
CYP2C19 activ: cytochrome P450 2C19 (human) activation; P33261; recombinant CYP2C19, luciferin-H EGE luminescence; hits give high values; 0 = fully inhibited enzyme, 1 = untreated enzyme; activation factor at 5 µM; 96,000 tested, under 10 active;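 active means activation factor of at least 2 at 5 µM in the primary screen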;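 further: 0 = wells with 2.5 mM tranylcypromine and 1 = vehicle-only wells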
Target sequence (P33261 whole entry, looked up): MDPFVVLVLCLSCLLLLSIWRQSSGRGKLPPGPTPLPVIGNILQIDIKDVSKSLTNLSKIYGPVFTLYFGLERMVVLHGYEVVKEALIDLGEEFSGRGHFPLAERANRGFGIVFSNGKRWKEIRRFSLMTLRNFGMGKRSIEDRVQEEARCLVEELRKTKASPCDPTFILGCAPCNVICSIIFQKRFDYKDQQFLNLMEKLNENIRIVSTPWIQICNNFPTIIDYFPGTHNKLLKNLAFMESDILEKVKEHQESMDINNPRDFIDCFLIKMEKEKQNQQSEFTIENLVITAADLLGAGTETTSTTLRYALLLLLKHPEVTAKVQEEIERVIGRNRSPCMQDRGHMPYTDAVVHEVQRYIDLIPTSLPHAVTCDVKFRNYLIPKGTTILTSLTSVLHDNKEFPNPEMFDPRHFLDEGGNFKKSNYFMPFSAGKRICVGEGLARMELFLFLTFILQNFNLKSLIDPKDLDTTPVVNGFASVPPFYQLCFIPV
CYP2C19 inhib: inhibitors of human CYP2C19. P33261. CYP2C19 Supersomes, luciferin-H EGE luminescence, 30 min. inhibition, % at 5 µM. 21% of 96,000 active. AID 778;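 active means CYP2C19 inhibition above a set limit at 5 µM in the primary screen, cut at about 50% in these data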;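 further: plate controls were negative control wells for no effect and 2.5 mM tranylcypromine positive control for full effect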
CYP2C9 act: increases human cytochrome P450 2C9 activity; P11712; recombinant CYP2C9, luciferin-H conversion, luminescence; hits give high values; factor 1 = untreated enzyme, 0 = blocked; activation factor at 5 µM; 1.4% of 96,000 active; AID 1024;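 active means activation factor of 2 or more for CYP2C9 at a 5 µM dose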;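 further: 0 = sulfaphenazole-blocked wells and 1 = vehicle-only wells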
Starred values were filed as active, the others as inactive; nt = no result shown.

SMILES	CYP2C9 inh	Measles CPE	CYP2C19 activ	CYP2C19 inhib	CYP2C9 act
N#Cc1c(-c2ccccc2)ccn(Cc2ccc(Cl)cc2)c1=O	54*	16	0.6	36	0.5
COc1ccc(Cc2nnc(NC(=O)c3c(-c4ccccc4)noc3C)s2)cc1OC	54*	3	0.9	9	0.5
CC(C)NC(=O)CSCc1ccccc1Cl	17	5	0.3	66*	0.8
Cc1cc(/C=C(\C#N)C(=O)Nc2ccc(F)cc2)c(C)n1-c1ccc(N2CCOCC2)c([N+](=O)[O-])c1	44	8	0.7	33	0.6
Cc1ccc(C)c(N2CN(Cc3ccco3)CNC2=S)c1	nt	5	nt	nt	nt
Cc1ccc(S(=O)(=O)NNC(=O)Nc2ccc(Cl)cc2)cc1	nt	14	nt	nt	nt
COc1cccc(N(C(=O)c2nc3nccc(C)n3n2)c2nc3ccccc3s2)c1	nt	17	nt	nt	nt
COCCNC(=O)COC(=O)/C=C/c1c(C)nn(Cc2ccc(Cl)cc2Cl)c1Cl	56*	10	0.7	26	0.4
Brc1ccc(-c2cnc3n2CCCC3)cc1	-2	4	0.5	50*	1
O=C(Nc1cnccn1)c1ccncc1	4	3	0.9	11	1
Cc1ccc(-n2nnnc2SCC(=O)NC2CCCc3ccccc32)c(C)c1 (stereo not drawn)	nt	3	nt	nt	nt
CSc1cc(/C=N/O)c(SC)s1	44	7	0.3	66*	0.6
CCOC(=O)C1CCCN(S(=O)(=O)c2ccc(OC)c3ccccc23)C1 (stereo not drawn)	21	23	0	98*	0.8
CCOC(=O)c1sc(NC(=O)c2ccc(S(=O)(=O)N3CCCCC3)cc2)nc1-c1ccccc1	nt	8	nt	nt	nt
CSc1nnc2n(-c3ccc(C)cc3)c(=O)c3c4c(sc3n12)COC(C(C)C)C4 (stereo not drawn)	2	0	1	-2	1
Cc1cc(C)cc(NC(=O)CCCSc2nc3ccccc3[nH]2)c1	nt	2	nt	nt	nt
CCn1c(SCc2ccc(C(=O)OC)o2)nc2sc3c(c2c1=O)CCCC3	49	5	0.8	21	0.5
O=C(Nc1cccc(-c2cn3cccnc3n2)c1)c1ccc(Br)o1	58*	7	1	-3	0.4
c1ccc(-c2oc3ncnc(NCCN4CCOCC4)c3c2-c2ccccc2)cc1	98*	12	0.2	83*	0
CC(=O)c1c(C)[nH]c(C(=O)CSc2nnc(-c3cccs3)n2Cc2ccccc2)c1C	72*	4	0.3	73*	0.3
COc1ccc(-c2nnn(CC(=O)c3ccccc3)n2)cc1OC	-61	5	0.4	59*	1.6
O=[N+]([O-])c1ccc(NNC(=S)Nc2ccccc2)cc1	79*	10	0.4	59*	0.2
Cc1ccc(NC(=O)CCn2cccc2)cc1	37	4	0.1	92*	0.6
COc1cccc(NC(=O)C(Sc2nnc(Nc3ccccc3C)s2)c2ccccc2)c1 (stereo not drawn)	nt	13	nt	nt	nt
O=C(NC(NC(=S)Nc1ccc(Cl)cc1)C(Cl)(Cl)Cl)c1ccco1 (stereo not drawn)	nt	14	nt	nt	nt
SMILES	CYP2C9 inh	Measles CPE	CYP2C19 activ	CYP2C19 inhib	CYP2C9 act
Cc1cc(NC(=O)CSc2nnc(COc3ccccc3)n2Cc2ccco2)no1	38	14	1	-2	0.6
COc1ccc(-c2noc(CN(C(=O)C(C)(C)C)C(C)C)n2)cc1	57*	12	0.2	81*	0.4
O=C(Cc1c[nH]c2ccccc12)N1CCc2ccccc21	77*	5	0.1	92*	0.2
CC1Cc2ccccc2N1C(=O)CSc1nnnn1C (stereo not drawn)	-7	5	0.6	43	1.1
CC1(C)CC2CC(C)(CN2C(=O)c2cc(-c3ccccc3O)on2)C1 (stereo not drawn)	73*	3	0.5	54*	0.3
Cc1ccccc1-n1ccnc1SCC(=O)O	27	20	0.8	23	0.7
CCCCNC(=O)Nc1ccccn1	30	2	0.8	16	0.7
Cc1c(C#N)c2ccccc2n1CC(=O)O	nt	8	nt	nt	nt
COc1ccc(CN(Cc2cc3cc(C)ccc3[nH]c2=O)C(=O)N(C)C)cc1	24	5	0.8	22	0.8
FC(F)(F)c1cc(-c2ccco2)nc2ncnn12	nt	11	nt	nt	nt
Cc1ccc(-n2[nH]c(C)c(/C=N/n3c(C)nc4ccccc4c3=O)c2=O)cc1	55*	2	0.7	30	0.4
O=C(Nc1nc2ccccc2[nH]1)C12CC3CC(CC(C3)C1)C2	-18	12	1.2	-23	1.2
Cn1c(Cc2ccc3c(c2)OCO3)nnc1SCC(=O)N1CCc2ccccc2C1	11	nt	0.6	42	0.9
COc1cc(C(=O)NCCOc2cccc(C)c2)c(Br)c(OC)c1OC	-19	2	0.5	52*	1.2
COc1ccc(C)cc1NC(=O)C1CCCN(S(=O)(=O)c2cnc[nH]2)C1 (stereo not drawn)	62*	31	0.4	64*	0.4
CCN(CC)c1ccc(NC(=O)C2CCCN(S(=O)(=O)c3cnc[nH]3)C2)c(C)c1 (stereo not drawn)	22	16	1	4	0.8
CC(C)(C)n1nnnc1C(c1cccnc1)N(Cc1ccccc1)Cc1ccco1 (stereo not drawn)	73*	23	0.6	44	0.3
COc1ccccc1C(=O)Oc1ccc2c(c1)O/C(=C\c1ccncc1)C2=O	nt	3	nt	nt	nt
CCN(c1ccccc1)S(=O)(=O)c1ccc(F)cc1C	10	9	0.3	67*	0.9
O=C(NNC(=O)C(c1ccccc1)c1ccccc1)c1cccs1	91*	15	0.4	56*	0.1
O=C(CCSc1nc(-c2ccco2)cc(C(F)(F)F)n1)N1CCN(c2ccccc2)CC1	76*	23	0.2	81*	0.2
Cc1nc2cc(-c3cccc(Cl)c3)nn2c(N2CCN(C(=O)c3ccco3)CC2)c1C	86*	nt	0.3	73*	0.1
CCOc1cc(C)cc2oc(=O)cc(-c3ccccc3)c12	55*	11	0.8	19	0.5
CCCCCCCCC(=O)N/N=C(\C)c1ccco1	nt	2	nt	nt	nt
CCOc1ccc(NC2CCN(C(C)=O)CC2)cc1	-27	3	1	-3	1.3
SMILES	CYP2C9 inh	Measles CPE	CYP2C19 activ	CYP2C19 inhib	CYP2C9 act
Cc1ccccc1/C=C/c1nc2ccccc2c(=O)n1CCc1ccccc1	nt	1	nt	nt	nt
CCOC(=O)C1=C(C)NC(=O)NC1c1cn(-c2ccccc2)nc1-c1cccs1 (stereo not drawn)	80*	4	0.4	56*	0.2
CCCS(=O)(=O)N1CCCC(C(=O)NCCCOC(C)C)C1 (stereo not drawn)	0	25	1	3	1
Cc1cc(C)nc(N/N=C/C=C/c2ccccc2)n1	nt	2	nt	nt	nt
CCCn1c(=S)[nH]c2cc(C(=O)N3CCc4ccccc43)ccc2c1=O	1	12	1.1	-6	1
COc1ccc(C)cc1N(C(=O)c1ccccc1F)c1nc2ccccc2s1	nt	12	nt	nt	nt
